Test [1] relates to TAB109. Put plainly: qHTS profiling for inhibitors of Plasmodium falciparum proliferation (AID 504749). Note: nearly all actives have a fitted effect of over 60% in size. Note: potency is the fitted concentration of half-maximal effect. The following applies: P. falciparum in erythrocytes, SYBR Green DNA, 72 h; series mostly up to 28.7 µM. The gist of the method: (§1)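 SYBR Green fluorescence (ex 485 nm, em 535 nm) reports parasite DNA after 72 h compound exposure of infected red cells at 0.3% parasitemia, 2.5% hematocrit; signal normalized to 0.29 uM artemisinin and vehicle wells.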
(In general: Quantitative high-throughput screening tests each substance at several concentrations.)

Test [2] has as its system TAB113. The description is as above. To be noted: P. falciparum in erythrocytes, SYBR Green DNA, 72 h; series mostly up to 28.7 µM. The gist of the method:
as §1

In test [3] the test system is TAB165. The test is described as above. The following applies: P. falciparum in erythrocytes, SYBR Green DNA, 72 h; series mostly up to 28.7 µM. The method in brief: as §1
For test [4], the system named is W2. The test is described as above. To be noted: P. falciparum in erythrocytes, SYBR Green DNA, 72 h; series mostly up to 28.7 µM. The method in brief: as §1
The subject of test [5] is CRL-7250. Put plainly: Cytotoxic Profiling of Annotated Libraries Using Quantitative High-Throughput Screening (AID 1296008). For max response: % is set by controls: 0 for no effect and ±100 for the full control effect. Note: nearly all actives have a fitted effect of over 60% in size. Note: potency is the fitted concentration of half-maximal effect. To be noted: Five cell lines viability, CellTiter-Glo ATP luminescence, 48-72 h; max response: stronger effect = lower value. The method in brief: (§2)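 Cells exposed to compounds for 48 or 72 hr at 37 degrees Celsius. Viability read as ATP-coupled luminescence with CellTiter-Glo after 10 min at room temperature.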
(In ATP-based viability assays light output follows the ATP content of the culture.)

The test system of test [6] is HEK293. The description is as above. The following applies: Five cell lines viability, CellTiter-Glo ATP luminescence, 48-72 h; max response: stronger effect = lower value. The method in brief:
as §2

Test [7] deals with HaCat. The description is as above. To be noted: Five cell lines viability, CellTiter-Glo ATP luminescence, 48-72 h; max response: stronger effect = lower value. The method in brief:
as §2

Test [8] concerns KB-3-1. Described as above. To be noted: Five cell lines viability, CellTiter-Glo ATP luminescence, 48-72 h; max response: stronger effect = lower value. The gist of the method: as §2
In test [9] the test system is NIH3T3. The description is as above. To be noted: Five cell lines viability, CellTiter-Glo ATP luminescence, 48-72 h; max response: stronger effect = lower value. The gist of the method: as §2
For test [10], the system named is HACAT. Put plainly: qHTS assay to identify novel small-molecules to repurpose for Merkel cell carcinoma treatment (AID 1296009). Note: nearly all actives have a fitted effect of over 60% in size. Note: potency is the fitted concentration of half-maximal effect. The following applies: MCC and control cell lines, CellTiter-Glo viability, 72 h; at 44.8 µM (top of the series) unless noted. The method in brief:
(§3)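 CellTiter-Glo luminescence after 72 hr compound exposure at 37 degree celsius gave cell viability. Libraries NPC and MIPE were run as 8- and 11-point dose responses; RLUs normalized to DMSO (negative) and no-cell (cytotoxicity) controls.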

Test [11] has as its system MCC-13. The test is described as above. To be noted: MCC and control cell lines, CellTiter-Glo viability, 72 h; series mostly up to 46 µM. The method in brief:
as §3

The test system of test [12] is MCC-26. Described as above. The following applies: MCC and control cell lines, CellTiter-Glo viability, 72 h; series mostly up to 46 µM. The method in brief: as §3
Test [13] relates to MKL-2. The description is as above. The following applies: MCC and control cell lines, CellTiter-Glo viability, 72 h; series mostly up to 46 µM. The method in brief: as §3
For test [14], the system named is NIH3T3. The description is as above. To be noted: MCC and control cell lines, CellTiter-Glo viability, 72 h; at 44.8 µM (top of the series). The gist of the method: as §3
In test [15] the test system is UISO. The description is as above. The following applies: MCC and control cell lines, CellTiter-Glo viability, 72 h; series mostly up to 46 µM. The gist of the method: as §3
For test [16], the system named is C33A. Put plainly: Primary qHTS to identify gynecologic anti-cancer compounds using libraries of approved drugs and bioactive compounds (AID 1345084). Note: % is set by controls: 0 for no effect and ±100 for the full control effect; nearly all actives have a fitted effect of over 55% in size. The following applies: Gynecologic cancer cell panel viability, ATPlite luminescence, 48 h; series mostly up to 57.5 µM. The gist of the method: (§4)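 In this quantitative HTS, cell killing is estimated from loss of ATP-dependent luciferase light. Cells see five compound concentrations over a 48 h exposure.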

Test [17] concerns CAOV3. The test is described as above. To be noted: Gynecologic cancer cell panel viability, ATPlite luminescence, 48 h; series mostly up to 57.5 µM. The method in brief: as §4
Test [18] has as its system MKL-1. As to the kind of experiment: qHTS assay to identify novel small-molecules to repurpose for Merkel cell carcinoma treatment (AID 1296009). Note: nearly all actives have a fitted effect of over 60% in size. Note: potency is the fitted concentration of half-maximal effect. The following applies: MCC and control cell lines, CellTiter-Glo viability, 72 h; series mostly up to 46 µM. The gist of the method: as §3
In test [19] the test system is WaGa. The test is described as above. To be noted: MCC and control cell lines, CellTiter-Glo viability, 72 h; series mostly up to 46 µM. The gist of the method:
as §3

Results filed as inconclusive are left out. Values without a mark were called inactive. The source made the active and inactive calls. Calls come from the whole dose curve; as a rule, active = well fitted curve in the direction sought with a large enough effect; inconclusive = small, poorly fitted or top-dose-only effect, or another doubt; inactive = no such curve, though single readings can be large; an effect the other way counts as inactive or inconclusive.

In the case of `Cc1c[nH]c2ccccc12`, the Potency entry in [1], in [2], in test [3], in [4], in test [11] and in test [12] was “inactive” throughout. The Potency entry in test [13], in [15], in test [16] and in test [17] was “inactive” each time. For the same compound, the compound was classed as inactive in test [5], in test [7], in [9], in test [10] and in test [14]. Also, the max response in [6] is 2.22%; in test [8], 8.35%.

In the case of `O=C1C(=O)c2ccccc2C(O)=C1C1CCC(c2ccc(Cl)cc2)CC1` (configuration not stated), the Potency is 2.5 nM (active) in [1], 2 nM (active) in test [2] and 10 nM (active) in [3]. Further, the max response in test [5] was 1.68%; in test [6], 0.597%; in [7], -2.46%; in [8], -5.6%; in test [9] it was 2.17%. Besides, the Potency result in test [11], in [12], in test [18], in [13], in [15] and in test [19] was “inactive” each time. For the same compound, the Potency result in [16] and in test [17] was “inactive” each time.

Take `CC(=O)Nc1ccc(S(=O)(=O)Nc2ccc([N+](=O)[O-])cc2)cc1`: the Potency result in [1], in test [2], in [3], in test [4], in [11] and in [12] was “inactive” in each case. For the same compound, the Potency entry in test [18], in [13], in test [15], in [16] and in test [17] was “inactive” throughout. Besides, the max response is -4.42% in test [5], -4.06% in test [6], 15% in test [8] and 3.15% in test [9]. Moreover, the compound was called inactive in test [7] and in test [10].

For the compound `NCc1ccccc1Sc1ccccc1CO`, the Potency entry in test [2], in [11], in [12], in [18], in [13] and in [15] was “inactive” each time. The Potency entry in test [16] and in test [17] was “inactive” throughout. For the same compound, the Potency in [4] was 4780 nM (active). The max response is -5.17% in test [5], -7.72% in [6], -3.87% in test [7] and 6.51% in test [8]. The outcome in test [9] and in test [14] was inactive.

On to `CCc1oc2ccccc2c1C(=O)c1cc(Br)c(O)c(Br)c1`, for which the Potency result in test [1], in [2], in [3], in test [4], in test [11] and in test [12] was “inactive” in each case. The Potency result in [18], in [13], in test [16] and in test [17] was “inactive” each time. Further, the max response in test [5] is 0.197%; in test [6] it was -23.3%; in test [8] it was -3.26%; in test [9], -25.3%. In addition, the compound was called inactive in test [7] and in test [10].

Consider `CC(CNC1CCCCC1)OC(=O)c1ccccc1` (configuration not stated), for which the max response was -16.2% in [5]; -47.9% in [6]; -18.5% in test [7]; 3.78% in test [8]; 0.669% in test [9]. The Potency entry in test [11], in test [12], in test [18], in test [13], in [15] and in test [19] was “inactive” throughout. In addition, the Potency result in [16] was “inactive”.

In the case of `N[C@H](C(=O)O)[C@@H](O)c1ccc(O)c(O)c1`, in test [5], the outcome was inactive. Also, the max response in [6] is -0.734%; in [7] it was 1.85%; in test [8] it was -1.88%; in test [9], 0.856%. Also, the Potency result in test [11], in test [12], in test [18], in test [13], in test [15] and in [19] was “inactive” each time. The Potency entry in test [16] and in [17] was “inactive” in each case.

With `CCC(CC)(CC(=O)Nc1cccc(/C=C/c2nc(C3CCC3)cs2)c1)C(=O)O`, the Potency result in test [1], in test [2], in test [3], in test [4], in test [11] and in test [12] was “inactive” in each case. Besides, the Potency result in test [18], in test [15] and in test [16] was “inactive” in each case. Also, the max response was 2.29% in [5], -8.39% in [6], -22.9% in [8] and 2.57% in test [9]. The result in test [7] and in test [10] was inactive.

Turning to `CCCCCCCCOc1ccc(C(=O)c2ccccc2)c(O)c1`, the Potency result in test [1], in test [2], in test [3], in test [4], in test [11] and in test [12] was “inactive” each time. The Potency result in test [18], in test [13], in test [15], in test [19], in [16] and in test [17] was “inactive” each time. Further, the max response in [5] was -1.36%; in [6], -1.87%; in test [7], -8.31%; in test [8] it was 1.72%; in test [9], -1.51%.

`CN(C)CCC[C@@]1(c2ccc(F)cc2)OCc2cc(C#N)ccc21`: the Potency result in [1], in test [2], in test [11], in test [12], in [18] and in test [13] was “inactive” each time. Besides, the Potency entry in test [15], in [19], in test [16] and in test [17] was “inactive” in each case. For the same compound, the max response in test [5] is -3.32%; in [6] it was -9.91%; in test [7], -13.9%; in [8], -13.4%; in test [9] it was 0.771%.

Turning to `CCCCc1cc2ccccc2c(OCCN(C)C)n1`, the Potency result in test [1], in [2], in test [3], in test [11], in [12] and in test [18] was “inactive” in each case. For the same compound, the Potency entry in test [16] and in [17] was “inactive” each time. Also, the max response in test [5] is -9.77%; in [8], -3.23%; in [9], -15.9%. In addition, the Potency in test [6] was 18800 nM (active); in [19], 21100 nM (active). Further, the compound was classed as inactive in [7] and in test [10].

As for `O=C(O)C(Cc1cc(I)c(O)c(I)c1)c1ccccc1` (configuration not stated), the Potency entry in test [1], in test [2], in test [3], in [4], in test [11] and in test [12] was “inactive” each time. Moreover, the Potency entry in test [18], in test [13], in [15], in test [19], in test [16] and in test [17] was “inactive” each time. The max response is -5.72% in [5]; 1.09% in test [6]; -3.38% in test [7]; -19.5% in [8]; -19.3% in test [9].

`CC(=O)Nc1ncc([N+](=O)[O-])s1`: the Potency entry in [1], in test [2], in [3], in test [4], in test [11] and in [12] was “inactive” throughout. The Potency result in test [18], in [13], in test [15], in test [19], in [16] and in test [17] was “inactive” in each case. Moreover, the max response is 2.19% in test [5]; 0.687% in [6]; 4.2% in [7]; 1.85% in test [8]; 4.2% in test [9].

Values taken from PubChem BioAssay (NCATS).
